# Experimental data taken from PMC7862700, “An all-to-all approach to the identification of sequence-specific readers for epigenetic DNA modifications on cytosine”.
# Experiments:
# Assay in all cases: DAPPL (digital affinity profiling via proximity ligation, sequencing); 10 mM Tris-HCl pH 7.5, 50 mM NaCl, 1 mM DTT, 4% glycerol, room temperature, 30 min; GST-TFs on glutathione beads, 16-mer random dsDNA library, 0.1% formaldehyde crosslink after washing; high values mean tight binding
# [1] = molecular target: T1, FLI1 (Homo sapiens, UniProt Q01543 1-452); settings: protein: recombinant; tags: N-terminal GST; dsDNA, one strand shown
# T1 sequence: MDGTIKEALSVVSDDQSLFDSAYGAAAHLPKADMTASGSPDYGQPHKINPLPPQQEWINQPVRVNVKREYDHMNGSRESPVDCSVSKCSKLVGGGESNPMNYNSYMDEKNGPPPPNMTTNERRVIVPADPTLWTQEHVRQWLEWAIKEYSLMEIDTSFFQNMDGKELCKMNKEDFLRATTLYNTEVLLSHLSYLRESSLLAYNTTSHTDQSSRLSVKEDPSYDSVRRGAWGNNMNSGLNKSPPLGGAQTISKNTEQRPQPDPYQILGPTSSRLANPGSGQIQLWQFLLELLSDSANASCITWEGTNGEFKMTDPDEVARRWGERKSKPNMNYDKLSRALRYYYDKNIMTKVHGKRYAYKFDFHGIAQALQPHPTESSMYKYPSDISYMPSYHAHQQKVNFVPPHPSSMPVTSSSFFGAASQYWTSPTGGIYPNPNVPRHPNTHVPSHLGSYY
# Outline: (§1)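 Each value of binding signal is a hexamer's read frequency for a factor divided by the same hexamer's frequency in the tag-only sample. Barcoded, bead-captured GST fusions of human transcription factors made in yeast were pooled with that sample and incubated with 200 nmole of a random double-stranded 16-mer DNA library in Tris/NaCl/DTT/glycerol buffer at room temperature for 30 min. Washing, 0.1% formaldehyde crosslinking, proximity ligation, PCR and Illumina NextSeq500 sequencing followed.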
# [2] = molecular target: T2, ELK1 (Homo sapiens, UniProt P19419 1-428); settings: protein: recombinant; tags: N-terminal GST; dsDNA, one strand shown
# T2 sequence: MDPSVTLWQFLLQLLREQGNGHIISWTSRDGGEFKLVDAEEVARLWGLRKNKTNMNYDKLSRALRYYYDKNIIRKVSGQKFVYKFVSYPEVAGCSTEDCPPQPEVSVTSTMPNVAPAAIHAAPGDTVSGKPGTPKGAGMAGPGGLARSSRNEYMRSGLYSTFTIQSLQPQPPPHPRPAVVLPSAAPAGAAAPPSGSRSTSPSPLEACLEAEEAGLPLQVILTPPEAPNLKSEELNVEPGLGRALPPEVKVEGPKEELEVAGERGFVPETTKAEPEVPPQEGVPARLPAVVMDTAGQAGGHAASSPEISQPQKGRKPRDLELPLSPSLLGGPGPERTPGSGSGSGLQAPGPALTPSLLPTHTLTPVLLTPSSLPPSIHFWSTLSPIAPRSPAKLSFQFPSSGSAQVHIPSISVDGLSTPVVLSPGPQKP
# Outline: as §1
# [3] = molecular target: T3, GABPA (Homo sapiens, UniProt Q06546 1-454); settings: protein: recombinant; tags: N-terminal GST; dsDNA, one strand shown
# T3 sequence: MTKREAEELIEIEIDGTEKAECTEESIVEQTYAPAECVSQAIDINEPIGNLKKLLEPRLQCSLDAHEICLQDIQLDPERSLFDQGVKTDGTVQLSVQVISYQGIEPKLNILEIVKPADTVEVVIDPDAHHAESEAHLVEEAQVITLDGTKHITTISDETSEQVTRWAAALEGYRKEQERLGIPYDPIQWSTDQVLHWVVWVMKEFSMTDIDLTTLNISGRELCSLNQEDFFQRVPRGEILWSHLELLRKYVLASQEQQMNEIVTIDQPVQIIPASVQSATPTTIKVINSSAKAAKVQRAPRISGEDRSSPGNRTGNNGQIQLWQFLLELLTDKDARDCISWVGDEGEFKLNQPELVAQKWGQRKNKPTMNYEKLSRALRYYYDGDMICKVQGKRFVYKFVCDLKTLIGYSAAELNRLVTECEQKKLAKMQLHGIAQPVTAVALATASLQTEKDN
# Outline: as §1
# [4] = molecular target: T4, ERG (Homo sapiens, UniProt P11308 1-479); settings: protein: recombinant; tags: N-terminal GST; dsDNA, one strand shown
# T4 sequence: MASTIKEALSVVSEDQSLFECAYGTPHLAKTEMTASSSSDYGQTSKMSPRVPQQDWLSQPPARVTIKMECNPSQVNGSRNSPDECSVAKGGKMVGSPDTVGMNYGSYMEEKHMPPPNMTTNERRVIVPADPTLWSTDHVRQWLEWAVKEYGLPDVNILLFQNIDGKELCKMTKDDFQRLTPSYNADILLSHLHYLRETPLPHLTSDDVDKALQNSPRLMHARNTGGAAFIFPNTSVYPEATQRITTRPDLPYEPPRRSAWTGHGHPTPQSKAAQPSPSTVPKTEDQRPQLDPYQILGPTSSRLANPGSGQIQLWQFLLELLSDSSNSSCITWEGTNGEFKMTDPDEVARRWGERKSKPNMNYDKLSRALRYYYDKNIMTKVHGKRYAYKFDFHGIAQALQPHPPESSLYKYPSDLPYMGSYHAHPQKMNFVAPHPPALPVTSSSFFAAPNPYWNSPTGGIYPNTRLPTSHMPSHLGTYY
# Outline: as §1
# [5] = molecular target: ELF1 (Homo sapiens, UniProt P32519 1-619); settings: protein: recombinant; tags: N-terminal GST; dsDNA, one strand shown
# Outline: as §1
# [6] = molecular target: T5, EHF (Homo sapiens, UniProt Q9NZC4 1-300); settings: protein: recombinant; tags: N-terminal GST; dsDNA, one strand shown
# T5 sequence: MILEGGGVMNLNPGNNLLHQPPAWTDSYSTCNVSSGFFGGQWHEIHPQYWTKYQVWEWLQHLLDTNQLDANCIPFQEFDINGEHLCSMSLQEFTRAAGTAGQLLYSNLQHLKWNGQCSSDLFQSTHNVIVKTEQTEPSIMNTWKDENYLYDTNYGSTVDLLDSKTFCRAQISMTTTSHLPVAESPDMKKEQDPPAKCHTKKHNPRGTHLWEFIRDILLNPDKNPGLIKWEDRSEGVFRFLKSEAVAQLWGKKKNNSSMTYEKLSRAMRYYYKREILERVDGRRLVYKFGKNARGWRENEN
# Outline: as §1
# [7] = molecular target: SPI1 (Homo sapiens, UniProt P17947 1-270); settings: protein: recombinant; tags: N-terminal GST; dsDNA, one strand shown
# Outline: as §1
# [8] = molecular target: SPIB (Homo sapiens, UniProt Q01892 1-262); settings: protein: recombinant; tags: N-terminal GST; dsDNA, one strand shown
# Outline: as §1
# [9] = molecular target: T6, ELK3 (Homo sapiens, UniProt P41970 1-407); settings: protein: recombinant; tags: N-terminal GST; dsDNA, one strand shown
# T6 sequence: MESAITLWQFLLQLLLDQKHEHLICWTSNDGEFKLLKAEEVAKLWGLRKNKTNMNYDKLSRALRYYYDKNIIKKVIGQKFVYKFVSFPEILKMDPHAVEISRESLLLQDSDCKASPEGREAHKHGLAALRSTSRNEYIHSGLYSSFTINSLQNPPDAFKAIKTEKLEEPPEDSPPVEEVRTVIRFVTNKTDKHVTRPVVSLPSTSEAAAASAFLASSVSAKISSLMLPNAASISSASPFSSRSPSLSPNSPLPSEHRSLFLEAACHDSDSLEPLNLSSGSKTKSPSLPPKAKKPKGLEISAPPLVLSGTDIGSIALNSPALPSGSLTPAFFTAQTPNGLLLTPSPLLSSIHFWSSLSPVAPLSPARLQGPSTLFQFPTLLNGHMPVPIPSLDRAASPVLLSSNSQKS
# Outline: as §1
# [10] = molecular target: T7, FEV (Homo sapiens, UniProt Q99581 1-238); settings: protein: recombinant; tags: N-terminal GST; dsDNA, one strand shown
# T7 sequence: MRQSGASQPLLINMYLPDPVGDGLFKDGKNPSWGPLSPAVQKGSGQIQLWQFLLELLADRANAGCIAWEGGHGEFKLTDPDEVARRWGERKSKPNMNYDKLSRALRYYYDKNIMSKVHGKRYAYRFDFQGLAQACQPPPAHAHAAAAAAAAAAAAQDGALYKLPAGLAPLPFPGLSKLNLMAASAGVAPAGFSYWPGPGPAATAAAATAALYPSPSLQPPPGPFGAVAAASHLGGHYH
# Outline: as §1
# [11] = molecular target: ETV5 (Homo sapiens, UniProt P41161 1-510); settings: protein: recombinant; tags: N-terminal GST; dsDNA, one strand shown
# Outline: as §1
# [12] = molecular target: HSF1 (Homo sapiens, UniProt Q00613 1-529); settings: protein: recombinant; tags: N-terminal GST; chain copies: 3; dsDNA, one strand shown
# Outline: as §1
# [13] = molecular target: T8, SPIC (Homo sapiens, UniProt Q8N5J4 1-248); settings: protein: recombinant; tags: N-terminal GST; dsDNA, one strand shown
# T8 sequence: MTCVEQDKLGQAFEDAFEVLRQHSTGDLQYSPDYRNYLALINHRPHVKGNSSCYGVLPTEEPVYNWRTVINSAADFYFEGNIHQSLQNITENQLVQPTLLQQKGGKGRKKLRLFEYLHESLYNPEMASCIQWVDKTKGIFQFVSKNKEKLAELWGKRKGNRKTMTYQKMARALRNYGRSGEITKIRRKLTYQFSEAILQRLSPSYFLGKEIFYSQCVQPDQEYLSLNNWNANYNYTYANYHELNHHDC
# Outline: as §1
# [14] = molecular target: ELF4 (Homo sapiens, UniProt Q99607 1-663); settings: protein: recombinant; tags: N-terminal GST; dsDNA, one strand shown
# Outline: as §1
# [15] = molecular target: T9, ELK4 (Homo sapiens, UniProt P28324-2 1-405); settings: protein: recombinant; tags: N-terminal GST; dsDNA, one strand shown
# T9 sequence: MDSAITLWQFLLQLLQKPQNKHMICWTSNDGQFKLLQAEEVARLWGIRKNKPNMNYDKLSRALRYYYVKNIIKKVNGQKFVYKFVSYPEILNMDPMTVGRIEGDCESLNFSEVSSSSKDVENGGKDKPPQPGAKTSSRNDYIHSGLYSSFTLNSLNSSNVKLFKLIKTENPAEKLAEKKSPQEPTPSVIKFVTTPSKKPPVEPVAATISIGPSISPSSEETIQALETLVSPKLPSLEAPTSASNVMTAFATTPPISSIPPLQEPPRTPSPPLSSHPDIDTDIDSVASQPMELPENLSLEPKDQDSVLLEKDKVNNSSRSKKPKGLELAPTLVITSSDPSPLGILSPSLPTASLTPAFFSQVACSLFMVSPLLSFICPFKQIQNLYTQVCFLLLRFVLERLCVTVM
# Outline: as §1
# [16] = molecular target: T10, ETV2 (Homo sapiens, UniProt O00321 1-342); settings: protein: recombinant; tags: N-terminal GST; dsDNA, one strand shown
# T10 sequence: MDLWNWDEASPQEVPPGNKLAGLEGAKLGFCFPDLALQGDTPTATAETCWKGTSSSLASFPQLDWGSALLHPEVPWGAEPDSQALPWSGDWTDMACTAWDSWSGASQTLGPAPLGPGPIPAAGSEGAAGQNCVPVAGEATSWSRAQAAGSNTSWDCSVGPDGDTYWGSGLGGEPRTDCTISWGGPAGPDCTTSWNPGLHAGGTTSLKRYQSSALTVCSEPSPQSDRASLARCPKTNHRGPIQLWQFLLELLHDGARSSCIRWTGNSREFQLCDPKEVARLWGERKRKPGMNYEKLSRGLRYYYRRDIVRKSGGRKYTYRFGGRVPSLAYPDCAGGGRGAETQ
# Outline: as §1
# [17] = molecular target: T11, ELF3 (Homo sapiens, UniProt P78545 1-371); settings: protein: recombinant; tags: N-terminal GST; dsDNA, one strand shown
# T11 sequence: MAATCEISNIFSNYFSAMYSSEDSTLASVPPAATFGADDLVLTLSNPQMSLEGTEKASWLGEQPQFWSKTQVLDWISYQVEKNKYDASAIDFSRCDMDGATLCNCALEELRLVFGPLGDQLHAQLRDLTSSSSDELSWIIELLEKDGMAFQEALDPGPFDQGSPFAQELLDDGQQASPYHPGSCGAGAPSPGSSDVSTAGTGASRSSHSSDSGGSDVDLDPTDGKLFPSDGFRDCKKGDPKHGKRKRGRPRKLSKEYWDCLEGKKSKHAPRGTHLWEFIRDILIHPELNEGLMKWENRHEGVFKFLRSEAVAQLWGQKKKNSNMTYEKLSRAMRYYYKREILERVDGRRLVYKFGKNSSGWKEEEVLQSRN
# Outline: as §1
# [18] = molecular target: ETV1 (Homo sapiens, UniProt P50549 1-477); settings: protein: recombinant; tags: N-terminal GST; dsDNA, one strand shown
# Outline: as §1
# ELF4, sequence (Q99607 whole entry): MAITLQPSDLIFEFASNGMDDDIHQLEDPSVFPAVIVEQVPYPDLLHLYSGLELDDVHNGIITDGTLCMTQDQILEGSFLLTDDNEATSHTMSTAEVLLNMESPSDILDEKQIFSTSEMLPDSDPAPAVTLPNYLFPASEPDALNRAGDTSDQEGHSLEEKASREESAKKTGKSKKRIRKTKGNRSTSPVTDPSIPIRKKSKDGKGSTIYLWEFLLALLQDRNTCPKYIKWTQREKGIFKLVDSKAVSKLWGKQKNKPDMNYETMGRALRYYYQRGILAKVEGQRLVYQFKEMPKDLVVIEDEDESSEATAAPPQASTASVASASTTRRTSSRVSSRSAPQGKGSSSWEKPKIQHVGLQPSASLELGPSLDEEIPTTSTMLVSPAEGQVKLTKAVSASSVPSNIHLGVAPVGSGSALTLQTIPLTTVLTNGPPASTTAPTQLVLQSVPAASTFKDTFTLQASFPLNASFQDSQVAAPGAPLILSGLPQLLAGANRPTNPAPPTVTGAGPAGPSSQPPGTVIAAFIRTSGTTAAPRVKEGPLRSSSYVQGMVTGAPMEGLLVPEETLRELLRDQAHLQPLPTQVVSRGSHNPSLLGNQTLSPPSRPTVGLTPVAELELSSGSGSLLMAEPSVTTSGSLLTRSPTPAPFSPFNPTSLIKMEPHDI
# ELF1, sequence (P32519 whole entry): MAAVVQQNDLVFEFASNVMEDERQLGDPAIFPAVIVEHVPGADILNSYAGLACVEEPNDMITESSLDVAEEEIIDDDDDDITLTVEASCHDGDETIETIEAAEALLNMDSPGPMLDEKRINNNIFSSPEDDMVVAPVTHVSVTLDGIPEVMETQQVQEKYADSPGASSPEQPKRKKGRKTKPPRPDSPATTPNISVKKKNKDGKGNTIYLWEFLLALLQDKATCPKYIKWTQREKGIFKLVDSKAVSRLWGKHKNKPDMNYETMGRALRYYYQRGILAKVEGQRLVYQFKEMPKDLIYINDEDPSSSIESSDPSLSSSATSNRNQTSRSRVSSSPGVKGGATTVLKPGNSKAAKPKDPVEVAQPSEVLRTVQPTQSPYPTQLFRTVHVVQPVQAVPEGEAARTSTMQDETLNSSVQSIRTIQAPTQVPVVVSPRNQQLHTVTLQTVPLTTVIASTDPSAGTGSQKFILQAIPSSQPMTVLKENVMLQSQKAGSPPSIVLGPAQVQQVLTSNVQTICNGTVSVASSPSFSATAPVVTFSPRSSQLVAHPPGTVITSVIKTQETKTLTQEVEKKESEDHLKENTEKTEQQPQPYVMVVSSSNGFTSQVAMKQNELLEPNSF
# HSF1, sequence (Q00613 whole entry): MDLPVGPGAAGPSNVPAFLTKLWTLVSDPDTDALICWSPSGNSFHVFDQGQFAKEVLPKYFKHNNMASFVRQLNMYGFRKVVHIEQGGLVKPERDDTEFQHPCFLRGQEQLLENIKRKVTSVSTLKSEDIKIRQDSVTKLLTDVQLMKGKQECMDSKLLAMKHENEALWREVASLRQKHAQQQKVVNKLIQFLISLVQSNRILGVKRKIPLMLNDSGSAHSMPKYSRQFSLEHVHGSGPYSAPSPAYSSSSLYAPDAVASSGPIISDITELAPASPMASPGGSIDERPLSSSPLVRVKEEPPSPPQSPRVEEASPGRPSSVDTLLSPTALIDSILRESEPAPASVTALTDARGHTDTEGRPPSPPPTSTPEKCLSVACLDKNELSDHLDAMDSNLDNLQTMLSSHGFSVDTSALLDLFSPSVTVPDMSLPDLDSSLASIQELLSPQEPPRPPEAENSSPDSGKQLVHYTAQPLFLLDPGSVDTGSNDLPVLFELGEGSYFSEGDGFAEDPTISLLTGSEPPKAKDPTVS
# ETV5, sequence (P41161 whole entry): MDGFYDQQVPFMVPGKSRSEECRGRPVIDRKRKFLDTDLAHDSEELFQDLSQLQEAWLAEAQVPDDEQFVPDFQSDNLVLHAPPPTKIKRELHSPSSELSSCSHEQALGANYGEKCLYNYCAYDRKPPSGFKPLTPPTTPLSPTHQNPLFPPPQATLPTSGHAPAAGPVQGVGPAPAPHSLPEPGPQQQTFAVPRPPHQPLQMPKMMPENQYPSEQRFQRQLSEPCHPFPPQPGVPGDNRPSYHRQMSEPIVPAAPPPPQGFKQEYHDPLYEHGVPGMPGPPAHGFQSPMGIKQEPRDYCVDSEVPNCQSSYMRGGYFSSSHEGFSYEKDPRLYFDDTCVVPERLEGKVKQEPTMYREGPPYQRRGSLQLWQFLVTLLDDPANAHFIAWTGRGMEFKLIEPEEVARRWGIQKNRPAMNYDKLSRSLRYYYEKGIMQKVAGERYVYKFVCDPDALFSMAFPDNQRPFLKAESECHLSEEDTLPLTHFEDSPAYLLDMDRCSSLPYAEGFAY
# SPIB, sequence (Q01892 whole entry): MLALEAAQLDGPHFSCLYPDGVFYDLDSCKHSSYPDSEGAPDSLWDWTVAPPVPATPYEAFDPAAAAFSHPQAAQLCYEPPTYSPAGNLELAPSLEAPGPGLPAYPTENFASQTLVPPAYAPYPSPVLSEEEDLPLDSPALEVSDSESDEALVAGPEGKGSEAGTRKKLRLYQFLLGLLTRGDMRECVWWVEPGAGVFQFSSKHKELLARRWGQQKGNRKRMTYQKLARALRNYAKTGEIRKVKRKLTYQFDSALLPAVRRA
# ETV1, sequence (P50549 whole entry): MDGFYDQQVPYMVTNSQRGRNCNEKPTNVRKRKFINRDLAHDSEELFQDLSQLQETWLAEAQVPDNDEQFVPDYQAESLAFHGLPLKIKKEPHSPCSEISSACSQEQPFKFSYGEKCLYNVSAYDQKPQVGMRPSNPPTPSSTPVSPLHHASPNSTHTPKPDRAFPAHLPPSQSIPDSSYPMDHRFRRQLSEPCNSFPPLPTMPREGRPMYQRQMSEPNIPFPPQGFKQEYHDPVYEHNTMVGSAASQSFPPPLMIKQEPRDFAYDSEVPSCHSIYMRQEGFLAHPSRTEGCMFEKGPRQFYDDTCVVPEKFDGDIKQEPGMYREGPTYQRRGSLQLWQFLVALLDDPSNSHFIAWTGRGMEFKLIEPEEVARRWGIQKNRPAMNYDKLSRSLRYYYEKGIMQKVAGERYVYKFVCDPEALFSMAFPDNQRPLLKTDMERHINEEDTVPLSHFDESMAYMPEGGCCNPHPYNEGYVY
sequence,measurement,setting,value
GTTTGA,binding signal,[1],"1.29 fold enrichment (6-mer frequency, TF over GST control)"
same,binding signal,[2],"1.19 fold enrichment (6-mer frequency, TF over GST control)"
same,binding signal,[3],"1.36 fold enrichment (6-mer frequency, TF over GST control)"
same,binding signal,[4],"1.12 fold enrichment (6-mer frequency, TF over GST control)"
same,binding signal,[5],"1.16 fold enrichment (6-mer frequency, TF over GST control)"
same,binding signal,[6],"1.06 fold enrichment (6-mer frequency, TF over GST control)"
same,binding signal,[7],"1.23 fold enrichment (6-mer frequency, TF over GST control)"
same,binding signal,[8],"1.16 fold enrichment (6-mer frequency, TF over GST control)"
same,binding signal,[9],"1.12 fold enrichment (6-mer frequency, TF over GST control)"
same,binding signal,[10],"1.13 fold enrichment (6-mer frequency, TF over GST control)"
same,binding signal,[11],"1.19 fold enrichment (6-mer frequency, TF over GST control)"
same,binding signal,[12],"1.03 fold enrichment (6-mer frequency, TF over GST control)"
same,binding signal,[13],"1.25 fold enrichment (6-mer frequency, TF over GST control)"
same,binding signal,[14],"1.13 fold enrichment (6-mer frequency, TF over GST control)"
same,binding signal,[15],"1.28 fold enrichment (6-mer frequency, TF over GST control)"
same,binding signal,[16],"1.22 fold enrichment (6-mer frequency, TF over GST control)"
same,binding signal,[17],"1.15 fold enrichment (6-mer frequency, TF over GST control)"
same,binding signal,[18],"1.2 fold enrichment (6-mer frequency, TF over GST control)"
